About 79,000 compounds went through this panel and 15% of them were active in at least one assay; those are over-represented in the sample as a whole. The source made the active and inactive calls. Rule as the data show it: active = growth inhibition above about 70%; inactive = the rest.
Legend:
[1] = NCI Yeast Anticancer Drug Screen. Data for the rad52 strain (AID 147);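 also: 0% = growth of vehicle-treated control cultures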; details: S. cerevisiae rad52 mutant growth inhibition, hits give high values
Summary of the method: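 Screen used a yeast mutant impaired in DNA repair. After compound exposure, growth was measured. Values reflect inhibition compared with vehicle-treated cells.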

[2] = NCI Yeast Anticancer Drug Screen. Data for the wt1 strain (AID 149);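 also: 0% = growth of vehicle-treated wt1 cultures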; details: S. cerevisiae wt1 strain (SPY 50644) growth inhibition, hits give high values
Summary of the method: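 wt1 strain grown with compound or vehicle; inhibition taken from the growth difference.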

[3] = NCI Yeast Anticancer Drug Screen. Data for the rad50EPP+ strain (AID 151);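 also: 0% = growth of vehicle-treated control cultures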; details: S. cerevisiae rad50 mutant strain, hits give high values
Summary of the method: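 Exposing the rad50EPP+ strain to each compound, growth was compared with vehicle-only cultures to give inhibition.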

[4] = NCI Yeast Anticancer Drug Screen. Data for the mgt1 strain (AID 153); details: S. cerevisiae mgt1 mutant growth inhibition, hits give high values
Summary of the method: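 Genetically defined yeast (mgt1) treated with compound; inhibition of growth expressed against vehicle-treated controls.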

[5] = NCI Yeast Anticancer Drug Screen. Data for the rad50 strain (AID 155);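 also: 0% = growth of vehicle-only cultures of the same strain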; details: S. cerevisiae rad50 strain growth inhibition, hits give high values
Summary of the method: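 DNA repair mutant yeast, compound exposure, growth read-out; inhibition is taken relative to vehicle.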

[6] = NCI Yeast Anticancer Drug Screen. Data for the mec2-1 strain (AID 157); details: S. cerevisiae mec2-1 strain, hits give high values
Summary of the method: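 Readout is yeast growth inhibition, normalised to vehicle-treated controls, in the mec2-1 strain exposed to compound.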

[7] = NCI Yeast Anticancer Drug Screen. Data for the rad14 strain (AID 159);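 also: 0% = growth of vehicle-treated control cultures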; details: S. cerevisiae rad14 strain growth inhibition, hits give high values
Summary of the method: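 DNA repair-defective yeast, compound-exposed; % growth inhibition derived by comparison with vehicle-treated controls.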

[8] = NCI Yeast Anticancer Drug Screen. Data for the sgs1 mgt1 strain (AID 161);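 also: 0% = growth of cultures given vehicle only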; details: S. cerevisiae sgs1 mgt1 strain, hits give high values
Summary of the method: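 This yeast growth screen uses a strain with defined DNA-repair lesions; compound-treated growth is compared with vehicle-treated growth.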

[9] = NCI Yeast Anticancer Drug Screen. Data for the cln2 rad14 strain (AID 165);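 also: 0% = growth equal to vehicle treated cultures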; details: S. cerevisiae cln2 rad14 strain, hits give high values
Summary of the method: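 Relative to vehicle controls, growth inhibition of compound-treated cln2 rad14 yeast was recorded.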

[10] = NCI Yeast Anticancer Drug Screen. Data for the bub3 strain (AID 167); details: S. cerevisiae bub3 mutant strain, hits give high values
Summary of the method: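 In this screen, a yeast mutant lacking normal mitotic checkpoint function is challenged with compound. Relative growth versus vehicle gives the inhibition value.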

[11] = NCI Yeast Anticancer Drug Screen. Data for the wt2 strain (AID 169);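 also: 0% = growth of vehicle-treated yeast cultures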; details: S. cerevisiae wt2 strain growth inhibition, hits give high values
Summary of the method: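 Values express reduction in yeast growth under compound treatment, referenced to vehicle-treated cells.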

[12] = NCI Yeast Anticancer Drug Screen. Data for the mlh1 strain (AID 171);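 also: 0% = growth of vehicle-treated control cultures of the same strain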; details: S. cerevisiae mlh1 strain growth inhibition, hits give high values
Summary of the method: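 Steps: expose the defined-mutant yeast strain to compound; expose a parallel culture to vehicle; measure growth; express compound effect as inhibition relative to the vehicle culture.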

[13] = NCI Yeast Anticancer Drug Screen. Data for the sgs1 strain (AID 173);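 also: 0% = growth of vehicle-only control cultures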; details: S. cerevisiae sgs1 mutant, hits give high values
Summary of the method: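 Treat defined-mutant yeast with compound; measure growth; calculate inhibition relative to vehicle-treated cells.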

[14] = NCI Yeast Anticancer Drug Screen. Data for the mlh1 rad18 strain (AID 175); details: S. cerevisiae mlh1 rad18 strain growth inhibition, hits give high values
Summary of the method: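 Test agents were incubated with a yeast strain of defined genotype (DNA damage repair defect). Inhibition of growth was derived by comparison with vehicle-exposed cultures.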

[15] = NCI Yeast Anticancer Drug Screen. Data for the rad18 strain (AID 177); details: S. cerevisiae rad18 mutant growth inhibition, hits give high values
Summary of the method: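 A genetically defined yeast mutant impaired in DNA damage repair was treated with test compounds, then its growth was measured against cultures receiving vehicle alone.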

[16] = NCI Yeast Anticancer Drug Screen. Data for the CLN2oe strain (AID 163);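 also: 0% = growth of vehicle-only control cultures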; details: S. cerevisiae CLN2oe strain, hits give high values
Summary of the method: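 Values reflect how much compound exposure reduced yeast growth, referenced to vehicle-exposed cells. Assay organism is a strain with a defined genetic change affecting cell-cycle control.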

[17] = at 5.0 µM (retest, dose inferred, filed as 0.5)
[18] = at 50.0 µM (retest, dose inferred, filed as 5.0)

Measured: growth inhibition

CCOC(=O)C1=C(C(=O)c2ccccc2)C(c2ccccc2[N+](=O)[O-])C(C(=O)c2ccccc2)=C(C(=O)OCC)N1
active: [5]; at 50.0 µM 71.6% | [10]; [18] 86%
inactive: [1]; at 1.2 µM -2% | [1]; at 3.7 µM 0% | [1]; at 11.0 µM -1% | [1]; at 33.0 µM 1% | [1]; at 100.0 µM 11% | [2]; at 1.2 µM -2% | [2]; at 3.7 µM -1% | [2]; at 11.0 µM -1% | [2]; at 33.0 µM -1% | [2]; at 100.0 µM -4% | [3]; at 1.2 µM 1% | [3]; at 3.7 µM 7% | [3]; at 11.0 µM 13% | [3]; at 33.0 µM 18% | [3]; at 100.0 µM 27% | [4]; at 1.2 µM 0% | [4]; at 3.7 µM 1% | [4]; at 11.0 µM 0% | [4]; at 33.0 µM 1% | [4]; at 100.0 µM 35% | [5]; at 1.2 µM 0% | [5]; at 3.7 µM -1% | [5]; [17] 2% | [5]; at 11.0 µM -2% | [5]; at 33.0 µM 1% | [5]; [18] 60% | [5]; at 100.0 µM 17% | [6]; at 1.2 µM -3% | [6]; at 3.7 µM -3% | [6]; [17] -4% | [6]; at 11.0 µM -3% | [6]; at 33.0 µM -1% | [6]; [18] 20% | [6]; at 50.0 µM 18.6% | [6]; at 100.0 µM 10% | [7]; at 1.2 µM 0% | [7]; at 3.7 µM 2% | [7]; at 11.0 µM 8% | [7]; at 33.0 µM 9% | [7]; at 100.0 µM 29% | [8]; [17] 9% | [8]; [18] 16% | [8]; at 50.0 µM 41.8% | [9]; [17] 7% | [9]; [18] 39% | [9]; at 50.0 µM 16.9% | [10]; at 1.2 µM 6% | [10]; at 3.7 µM 8% | [10]; [17] 3% | [10]; at 11.0 µM 11% | [10]; at 33.0 µM 10% | [10]; at 50.0 µM 19% | [10]; at 100.0 µM 42% | [11]; at 1.2 µM -2% | [11]; at 3.7 µM -1% | [11]; at 11.0 µM -1% | [11]; at 33.0 µM 0% | [11]; at 100.0 µM 10% | [12]; at 1.2 µM -1% | [12]; at 3.7 µM -2% | [12]; at 11.0 µM -2% | [12]; at 33.0 µM 1% | [12]; at 100.0 µM 20% | [13]; at 1.2 µM -2% | [13]; at 3.7 µM 1% | [13]; at 11.0 µM 5% | [13]; at 33.0 µM 7% | [13]; at 100.0 µM 17% | [14]; [17] -21% | [14]; [18] 61% | [14]; at 50.0 µM 65.6% | [15]; at 1.2 µM 0% | [15]; at 3.7 µM 1% | [15]; at 11.0 µM 1% | [15]; at 33.0 µM 7% | [15]; at 100.0 µM 39%

CCN(CC)[P+](c1ccccc1O)(N(CC)CC)N(CC)CC
inactive: [1]; at 1.2 µM -25% | [1]; at 3.7 µM -15% | [1]; at 11.0 µM 17% | [1]; at 33.0 µM 27% | [2]; at 1.2 µM -35% | [2]; at 3.7 µM -25% | [2]; at 11.0 µM 12% | [2]; at 33.0 µM 34% | [3]; at 1.2 µM -35% | [3]; at 3.7 µM -26% | [3]; at 11.0 µM -33% | [3]; at 33.0 µM -31% | [3]; at 100.0 µM -34% | [4]; at 1.2 µM -42% | [4]; at 3.7 µM -42% | [4]; at 11.0 µM -32% | [4]; at 33.0 µM 13% | [5]; at 1.2 µM -30% | [5]; at 3.7 µM 9% | [5]; [17] 37% | [5]; at 11.0 µM 43% | [5]; at 33.0 µM 54% | [5]; [18] 68% | [5]; at 50.0 µM 61.5% | [6]; at 1.2 µM -78% | [6]; at 3.7 µM -39% | [6]; [17] 28% | [6]; at 11.0 µM 29% | [6]; at 33.0 µM 24% | [6]; [18] 55% | [6]; at 50.0 µM 62.1% | [7]; at 1.2 µM -46% | [7]; at 3.7 µM -38% | [7]; at 11.0 µM -21% | [7]; at 33.0 µM 32% | [16]; at 1.2 µM -56% | [16]; at 3.7 µM -8% | [16]; at 11.0 µM -23% | [16]; at 33.0 µM 5% | [9]; [17] 8% | [9]; at 50.0 µM 57.6% | [10]; at 1.2 µM -41% | [10]; at 3.7 µM -3% | [10]; [17] 23% | [10]; at 11.0 µM 23% | [10]; at 33.0 µM 60% | [10]; at 50.0 µM 54.6% | [11]; at 1.2 µM -25% | [11]; at 3.7 µM -13% | [11]; at 11.0 µM -19% | [11]; at 33.0 µM 7% | [12]; at 1.2 µM -60% | [12]; at 3.7 µM -61% | [12]; at 11.0 µM -22% | [12]; at 33.0 µM 30% | [13]; at 1.2 µM -82% | [13]; at 3.7 µM -50% | [13]; at 11.0 µM -25% | [13]; at 33.0 µM 11% | [14]; [17] 39% | [15]; at 1.2 µM -6% | [15]; at 3.7 µM 37% | [15]; at 11.0 µM 53% | [15]; at 33.0 µM 59%
active: [1]; at 100.0 µM 85% | [2]; at 100.0 µM 84% | [4]; at 100.0 µM 76% | [5]; at 100.0 µM 90% | [6]; at 100.0 µM 85% | [7]; at 100.0 µM 95% | [16]; at 100.0 µM 93% | [9]; [18] 96% | [10]; [18] 98% | [10]; at 100.0 µM 87% | [11]; at 100.0 µM 77% | [12]; at 100.0 µM 73% | [13]; at 100.0 µM 74% | [14]; [18] 74% | [14]; at 50.0 µM 70.2% | [15]; at 100.0 µM 90%

C[C@@H]1C[C@H]2[C@@H]3CCC4=CC(=O)C=C[C@]4(C)[C@@]3(Cl)[C@@H](Cl)C[C@]2(C)[C@@]1(O)C(=O)COP(=O)(O)O
inactive: [1]; at 1.2 µM -1% | [1]; at 3.7 µM -3% | [1]; at 11.0 µM 6% | [1]; at 33.0 µM 1% | [1]; at 100.0 µM 3% | [2]; at 1.2 µM 1% | [2]; at 3.7 µM -2% | [2]; at 11.0 µM -3% | [2]; at 33.0 µM -4% | [2]; at 100.0 µM -2% | [3]; at 1.2 µM -3% | [3]; at 3.7 µM -8% | [3]; at 11.0 µM -3% | [3]; at 33.0 µM 3% | [3]; at 100.0 µM 5% | [4]; at 1.2 µM 11% | [4]; at 3.7 µM 5% | [4]; at 11.0 µM 3% | [4]; at 33.0 µM 8% | [4]; at 100.0 µM 2% | [5]; at 1.2 µM 4% | [5]; at 3.7 µM -10% | [5]; [17] 2% | [5]; at 11.0 µM 3% | [5]; at 33.0 µM 7% | [5]; [18] 19% | [5]; at 50.0 µM -34.1% | [5]; at 100.0 µM 8% | [6]; at 1.2 µM -3% | [6]; at 3.7 µM -3% | [6]; [17] 17% | [6]; at 11.0 µM 0% | [6]; at 33.0 µM -3% | [6]; [18] 5% | [6]; at 50.0 µM -36.9% | [6]; at 100.0 µM 1% | [8]; [17] -14% | [8]; [18] 6% | [8]; at 50.0 µM -30.8% | [16]; at 1.2 µM -10% | [16]; at 3.7 µM -3% | [16]; at 11.0 µM 7% | [16]; at 33.0 µM -1% | [16]; at 100.0 µM -6% | [9]; [17] 41% | [9]; [18] -23% | [9]; at 50.0 µM 26.1% | [10]; at 1.2 µM 2% | [10]; at 3.7 µM -1% | [10]; [17] -20% | [10]; at 11.0 µM 2% | [10]; at 33.0 µM 0% | [10]; [18] -8% | [10]; at 50.0 µM -42.2% | [10]; at 100.0 µM -3% | [11]; at 1.2 µM -2% | [11]; at 3.7 µM -2% | [11]; at 11.0 µM -2% | [11]; at 33.0 µM -2% | [11]; at 100.0 µM -3%

From PubChem BioAssay (NCI)
